mcGAS inh = mouse cGAS inhibition by luminescence; Q8C6L5; recombinant cGAS, Kinase-Glo ATP depletion luminescence; inhibition, % at 12.5 µM; 0.15% of 160,000 active;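 also: 0% = negative control wells and 100% = reference inhibitor with no enzyme activity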
NPYLR7 agonist = mosquito NPYLR7 agonism | HEK293T NPYLR7/Galpha15, GCaMP6s calcium fluorescence | activation, % at 10 µM | 0.15% of 270,000 active; in the data active = activation above about 40%;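 also: 0% = vehicle and 100% = reference agonist at the receptor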
hcGAS lum = inhibitors of human cGAS; Q8N884; recombinant h-cGAS, ATP depletion, Kinase-Glo luminescence; inhibition, % at 12.5 µM; 0.081% of 290,000 active; AID 1259398;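 also: 0% = vehicle reaction and 100% = reaction without DNA for no activity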
Target sequence (Q8N884 whole entry, looked up): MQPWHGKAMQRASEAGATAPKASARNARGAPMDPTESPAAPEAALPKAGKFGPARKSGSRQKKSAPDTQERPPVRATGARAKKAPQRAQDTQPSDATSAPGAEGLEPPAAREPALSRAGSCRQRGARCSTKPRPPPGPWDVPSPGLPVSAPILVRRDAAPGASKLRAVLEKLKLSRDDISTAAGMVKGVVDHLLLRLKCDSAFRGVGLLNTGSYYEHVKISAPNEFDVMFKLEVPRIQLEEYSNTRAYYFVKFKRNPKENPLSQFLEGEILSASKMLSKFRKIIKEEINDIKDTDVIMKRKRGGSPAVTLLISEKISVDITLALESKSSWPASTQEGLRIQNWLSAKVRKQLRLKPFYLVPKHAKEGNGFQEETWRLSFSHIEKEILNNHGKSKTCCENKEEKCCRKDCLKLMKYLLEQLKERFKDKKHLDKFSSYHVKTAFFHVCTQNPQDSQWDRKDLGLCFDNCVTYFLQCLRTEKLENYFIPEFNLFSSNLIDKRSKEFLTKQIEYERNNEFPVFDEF
Numbers without * were called inactive; . = no result shown; ! = a repeat was not active. This is a sample that favours compounds with a hit; in the whole collection about 0.28% have one here. Rule as the data show it, unless noted: active = inhibition above about 40%; inactive = the rest.

SMILES	mcGAS inh	NPYLR7 agonist	hcGAS lum
CC1(C)CC(=O)C2C(=Nc3[nH]c(=S)[nH]c(=O)c3C2c2ccc3c(c2)OCO3)C1 (stereo unspecified)	-4.1	43.0*	-5.8
O=c1c(O)c(-c2cc(O)c(O)c(O)c2)oc2cc(O)cc(O)c12	82.1*	-3.0	71.2*
NC(=O)c1c(SCc2c(F)cccc2F)sc2c(O)cc(=O)[nH]c12	-0.8	2.9	-1.7
CN1C(=S)N(CCCN2CCOCC2)C(=O)/C1=C/c1ccc(N(C)C)cc1	-9.0	59.8*	-7.9
O=C(O)C=C1C(=O)Nc2ccccc21	-4.2	-0.7	-5.9
O=c1oc(-c2ccccc2O)nc2ccccc12	.	2.7	55.1*
COc1ccc(-c2[nH]n(-c3nc4ccccc4s3)c(=O)c2C=NCCN2CCOCC2)cc1	.	-3.4	-2.8
COc1ccc(NC(=O)c2ccc(NC(C)C)nc2)cn1	-4.8	6.2	-4.2
C=CCC1=CC(=Cc2c(N)n3nc(Cc4cccs4)sc3nc2=O)C=C(OC)C1=O	.	94.9*	1.6
CCOC(=O)c1ccc(N=c2oc3cc(O)ccc3cc2-c2nc3ccccc3[nH]2)cc1	-5.8	120.4*	-3.4
CC(C)CNC(=O)CN(C)C(=O)c1csc(Nc2cc(Cl)ccc2Cl)n1	.	2.7	165.6*
CN1C=CC(=C/C=C2/C=Nc3ccccc32)C=C1	-2.3	53.7*	0.8
Cc1ccc(Nc2nc(Nc3cccc(F)c3)nc3nccnc23)c(C)c1	.	51.5*	-5.9
CN1CCN(C(=O)/C=C/c2ccc(Cl)cc2Cl)CC1	-5.5	-3.4	-1.6
O=C1NC(=O)C(=Cc2cccc(Cl)c2Cl)S1	.	8.6	-3.3
CS(=O)(=O)c1ccc(-c2cccc3c2OC(CNC(=O)c2cc[n+]([O-])cc2)C3)cc1 (stereo unspecified)	-9.6	75.6*	-5.9
Cc1ccc(C=NNC(=S)N=P(N2CCOCC2)(N2CCOCC2)C(C)(C)C)o1	1.9	7.1	-2.7
O=C1NC(=S)N/C1=C/c1ccc(Br)o1	0.9	16.3	0.8
CCC(C)N(Cc1cccnc1)C(=O)c1ccc(OC)o1 (stereo unspecified)	-11.2	-1.1	-7.0
Oc1[nH]c(=S)sc1C=Nc1ccccc1	57.2*	-0.6	6.5
CCCCN(CC(=O)N(CCc1c[nH]c2ccccc12)Cc1ccc(C(C)(C)C)cc1)C(=O)Cc1ccccc1	2.5	-11.8	-0.7
O=C(CNCc1ccco1)N1CC(=O)N(c2cccc(Cl)c2)C1	.	25.2	-0.7
O=c1cc(-c2ccccc2)[nH]n1-c1nc2ccccc2s1	30.4	-6.8	55.3*
Cc1cc(C)c2c3c([nH]c2c1)CCC(NC(=O)CCN1CCCCC1)C3 (stereo unspecified)	-6.6	.	-9.0
CCCCn1c(O)c(C=C2C=Nc3ccccc32)c(=O)[nH]c1=O	6.4	5.5	0.4
SMILES	mcGAS inh	NPYLR7 agonist	hcGAS lum
Cc1ccc(C2=NC(=Cc3ccc(N4CCOCC4)s3)C(=O)O2)cc1[N+](=O)[O-]	.	14.4	-35.8
CC(C)OC(=O)C(C(=O)C(F)(F)F)c1cc(NS(=O)(=O)c2ccccc2)ccc1O (stereo unspecified)	.	4.7	-7.3
CN1C(=O)C(=Cc2ccc(O)cc2)SC1=S	.	17.5	4.2
CCN(CC)CCCC(C)NC(=O)c1cc(-c2ccccc2Cl)nn1-c1ccc(OC)cc1 (stereo unspecified)	-4.5	14.1	-2.6
Cc1ccc(CN(C)Cc2nc(Cc3cccc(F)c3)no2)o1	.	3.0	-6.3
CNC(=O)[C@@H]1CN2CCN(C(C)=O)C[C@@H]2[C@H]1c1ccccc1	-7.2	4.8	-2.6
C=CCOCC(O)CN(Cc1ccc2c(c1)OCO2)Cc1cc(C)ccc1C (stereo unspecified)	-2.3	12.0	1.9
CN1CCN(n2c3c(c(SCc4cccc([N+](=O)[O-])c4)nc2=O)CCC3)CC1	-6.2	-3.0	-1.8
O=C(NCc1cccnc1)c1cc(S(=O)(=O)N2CCSCC2)c[nH]1	-13.6	9.5	-4.4
NC(=NCCC[C@H](N)C(=O)O)NO	57.7*	-0.5	-2.9
O=C(O)c1cccnc1C(=O)O	-3.7	3.3	53.5*!
NC(=O)CN1c2cccc3cccc(c23)S1(=O)=O	.	106.0*	3.9
CC(C)C(C)NC(=O)CSc1nnc(-c2cccs2)n1C1CC1 (stereo unspecified)	.	21.0	-2.9
N=C1C(c2nc3ccccc3s2)C(=O)CN1N1C(=O)c2ccccc2C1=O (stereo unspecified)	43.4*	3.2	10.5
Cc1ccc(N2CCN(C(=O)c3snc4c(=O)n(CC(C)C)c(=O)[nH]c34)CC2)c(C)c1	.	-9.1	-5.4
Cn1nccc1C(=O)N1CCN(c2nc3c(F)cc(F)cc3s2)CC1	-11.2	.	-4.3
COCC1CCCN(C(=O)c2ccc(NCC(C)(C)CN(C)C)nc2)C1 (stereo unspecified)	-4.5	.	-1.9
O=C(Nc1ccc(NC2CCCCC2)cc1)c1nccc2ccccc12	.	1.2	-4.4
CNC(=O)CSc1nc2c(-c3ccccc3)c(C)nn2c(=O)[nH]1	-2.7	7.2	54.6*

Screens (PubChem)
